In PubChem BioAssay AID1345085 (National Center for Advancing Translational Sciences (NCATS), 2018):
Inconclusive results are not listed. Entries that show only a call come without a potency. The source made the active and inactive calls. Calls come from the whole dose curve; as a rule, active = well fitted cell-killing curve with a large enough effect; inconclusive = small, poorly fitted or top-dose-only effect, or effect the other way; inactive = no such curve, though single readings can be large or run the other way.

System: C33A
Test: Confirmatory qHTS for gynecologic anti-cancer compounds from libraries of approved drugs and bioactive compounds; note: nearly all actives have a fitted effect of over 55% in size
Conditions: gynecologic cancer cell panel viability, ATPlite luminescence, 48 h; series mostly up to 57.6 µM
Summary of the method: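 ATP-based luminescent viability (ATPlite) after 48 h drug treatment at 37 °C, 5% CO2, across 57.5 uM–0.977 nM in 1:3 steps. Cells seeded at 1,000 per well 16 h beforehand; IC50 values computed, HEK 293T as selectivity control.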
Potency is the fitted concentration of half-maximal effect.

Row | Structure (SMILES) | Potency
1 | CCC(=O)O[C@H]1CC[C@H]2[C@@H]3CCC4=CC(=O)CC[C@]4(C)[C@H]3CC[C@]12C | inactive
2 | C/C=C(/C)C(=O)O[C@H]1C(C)=C2[C@H]([C@@H]1OC(=O)CCCCCCC)[C@@](C)(OC(C)=O)C[C@H](OC(=O)CCC)[C@@]1(O)[C@H]2OC(=O)[C@@]1(C)O | 21.7 µM (active)
3 | CCNC(=O)C[C@@H]1N=C(c2ccc(Cl)cc2)c2cc(OC)ccc2-n2c(C)nnc21 | inactive
4 | C[C@]12CC[C@H]3[C@@H](CCC4=CC(=O)CC[C@@H]43)[C@@H]1CC[C@@H]2OC(=O)CCc1ccccc1 | inactive
5 | CCN1CCN(C(=O)Cc2ccc(Nc3ncc(F)c(Nc4ccc(C(=O)Nc5ccccc5Cl)cc4)n3)cc2)CC1 | inactive
6 | Cc1sc2c(c1C)C(c1ccc(Cl)cc1)=NC(CC(=O)OC(C)(C)C)c1nnc(C)n1-2 (stereo unspecified) | inactive
